Laboratory results taken from publication PMC5540273 (PLoS ONE, 2017).
Where “and” joins values, the source holds several entries; their conditions need not be identical. Identical values can stand only once. Like-named read-outs stand apart in the source and are kept apart here.

Assays:
Conditions in all cases: concentration: 1 μM, replicates: in singlicate, n = 1
AMPK-alpha2 = test system: T1, AMPK-alpha2
T1 construct: gene PRKAA2

ANKK1 = test system: ANKK1
ARK5 = test system: T2, ARK5
T2 construct: gene NUAK1

ASK1 = test system: T3, ASK1
T3 construct: gene MAP3K5

ASK2 = test system: T4, ASK2
T4 construct: gene MAP3K6

AURKA = test system: AURKA
AURKB = test system: AURKB
AURKC = test system: AURKC
AXL = test system: AXL
BIKE = test system: T5, BIKE
T5 construct: gene BMP2K
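Note: KINOMEscan kinase panel screen.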

| SMILES | %Inh (AMPK-alpha2) [%] | %Inh (ANKK1) [%] | %Inh (ARK5) [%] | %Inh (ASK1) [%] | %Inh (ASK2) [%] | %Inh (AURKA) [%] | %Inh (AURKB) [%] | %Inh (AURKC) [%] | %Inh (AXL) [%] | %Inh (BIKE) [%] | %Inh (AMPK-alpha2; 1 µM) | %Inh (ANKK1; 1 µM) | %Inh (ARK5; 1 µM) | %Inh (ASK1; 1 µM) | %Inh (ASK2; 1 µM) | %Inh (AURKA; 1 µM) | %Inh (AURKB; 1 µM) | %Inh (AURKC; 1 µM) | %Inh (AXL; 1 µM) | %Inh (BIKE; 1 µM) |
| --- | --- | --- | --- | --- | --- | --- | --- | --- | --- | --- | --- | --- | --- | --- | --- | --- | --- | --- | --- | --- |
| O=C(NOCC1CC1)c1ccc(F)c(F)c1Nc1ccc(I)cc1Cl | 0 | 0 | 0 | 0 | 0 | 0 | 0 | 20 | 2 | 43 | – | – | – | – | – | – | – | – | – | – |
| COc1cc2c(cc1OC[C@@H](O)CO)ncc1c3ccc(C#N)cc3[nH]c21 | 0 | 73 | 0 | 0 | 0 | 6 | 52 | 0 | 17 | 96.2 | – | – | – | – | – | – | – | – | – | – |
| CCc1ccnc(/C=C/c2n[nH]c3cc(Sc4ccccc4C(=O)NC)ccc23)c1 | 0 | 0 | 11 | 0 | 0 | 77 | 94.5 | 97.3 | 45 | 34 | – | – | – | – | – | – | – | – | – | – |
| N#Cc1c(N2CCOCC2)sc(-c2ccn[nH]2)c1-c1ccc(Cl)cc1 | 0 | 0 | 0 | 0 | 0 | 44 | 4 | 0 | 0 | 0 | – | – | – | – | – | – | – | – | – | – |
| Cl.Oc1cccc(Nc2ccnc3cc(-c4ccncc4)ccc23)c1 [GW494601] | 0 | 43 | 9 | 0 | 0 | 23 | 43 | 32 | 21 | 7 | – | – | – | – | – | – | – | – | – | – |
| CN(C1=C(c2ccccc2)C(=O)NC1=O)c1ccccc1 [SB-334860] | 23 | 9 | 42 | 12 | 0 | 21 | 10 | 0 | 0 | 0 | – | – | – | – | – | – | – | – | – | – |
| CN(C(=O)c1ccc(-c2cc(-c3c[nH]nc3-c3ccccn3)ccn2)cc1)C1CCOCC1 [GW810083] | 0 | 0 | 15 | 44 | 0 | 0 | 0 | 7 | 48 | 20 | – | – | – | – | – | – | – | – | – | – |
| O=C(NCCNc1ccnc(Nc2ccc(F)cc2)n1)c1cc2ccccc2s1 [GSK1379874] | 0 | 0 | 0 | 1 | 0 | 11 | 0 | 32 | 10 | 0 | – | – | – | – | – | – | – | – | – | – |
| CC(C)Oc1ccc2c(-c3ccnc(Nc4ccc(N5CCN(C)CC5)cc4)n3)cnn2n1 [GW696155] | 52 | 20 | 95.5 | 0 | 0 | 98.6 | 70 | 75 | 74 | 99.8 | – | – | – | – | – | – | – | – | – | – |
| CNc1ncnc2[nH]ncc12 [SKF-18355] | 0 | 0 | 0 | 0 | 0 | 2 | 34 | 0 | 0 | 0 | – | – | – | – | – | – | – | – | – | – |
| COc1ccc(COc2cc(-n3cnc4ccccc43)sc2C(N)=O)cc1 [GSK1024304] | 0 | 8 | 14 | 0 | 0 | 2 | 0 | 12 | 0 | 25 | – | – | – | – | – | – | – | – | – | – |
| [2H]C([2H])(c1cccc(C(F)(F)F)c1C)n1ccn2c(=O)nc(N3CCOCC3)cc12 [GSK2336394] | 15 | 0 | 0 | 1 | 0 | 0 | 11 | 13 | 8 | 23 | – | – | – | – | – | – | – | – | – | – |
| CC(C)(CN)c1nc(-c2ccc(Cl)c(O)c2)c(-c2ccncc2)[nH]1.O=C(O)C(F)(F)F [SB-477794] | – | – | – | – | – | – | – | – | – | – | 15% and 13% | 0% and 1% | 19% and 0% | 19% and 0% | 1% and 3% | 8% and 0% | 31% and 15% | 0% and 30% | 5% and 13% | 0% and 21% |
| N#Cc1ccc(-c2cc(-c3c[nH]nc3-c3ccccn3)ccn2)cc1 [GW693028] | 49 | 0 | 27 | 0 | 0 | 0 | 32 | 0 | 0 | 11 | – | – | – | – | – | – | – | – | – | – |
| COc1ccc(CNC(=O)NC2CCN(c3ccnc(Nc4ccc(OC)cc4)n3)C2)cc1 (stereo not drawn) [GSK1379727] | 0 | 0 | 0 | 0 | 0 | 5 | 22 | 56 | 7 | 11 | – | – | – | – | – | – | – | – | – | – |
